Experiment [1] has as its target Cellular tumor antigen p53 (Homo sapiens) (UniProt P04637). Briefly: TOX21_p53_BLA_p2_ratio: Tox21 HCT-116 p53 Agonism Beta-lactamase Assay, Ratio, Phase 2 (AID 2283592). Summed up: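 Cleaved-to-uncleaved substrate ratio (460 vs 530 nm) measured in HCT116 cells with an inducible beta-lactamase reporter linked to p53 activity. Compounds incubated 16 h at 37C before 2 h room-temperature CCF4-AM loading.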

Experiment [2] has the same target. Kind of experiment: TOX21_p53_BLA_p5_ratio: Tox21 HCT-116 p53 Agonism Beta-lactamase Assay, Ratio, Phase 5 (AID 2283599). The method, boiled down: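 HCT-116 cells carrying a p53-inducible beta-lactamase reporter were seeded at 4000 cells/well and dosed after 5 h with compound in DMSO (217-fold dilution). After 16 h at 37C, CCF4-AM substrate was added for 2 h, and the 460/530 nm emission ratio was scored as gain-of-signal versus DMSO.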

A short description of experiment [3]: TOX21_p53_BLA_p5_viability: Viability Assessment in the Tox21 HCT-116 p53 Agonism Beta-lactamase Assay, Phase 5 (AID 2283600). Summed up:
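Viability is taken from cellular ATP content, measured by luciferase luminescence in the same wells after the beta-lactamase ratio read. Cells are seeded at 4000 per well and exposed to DMSO-dissolved compounds, diluted 217-fold, for 16 h.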

Experiment [4] addresses Cellular tumor antigen p53 (Homo sapiens) (UniProt P04637). Briefly: TOX21_p53_BLA_p4_ratio: Tox21 HCT-116 p53 Agonism Beta-lactamase Assay, Ratio, Phase 4 (AID 2283601). Summed up: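 HCT116 cells carrying an inducible beta-lactamase reporter were plated at 4000 cells/well, rested 5 h, then exposed to compounds in DMSO (217-fold dilution) for 16 h at 37C. CCF4-AM substrate was loaded 2 h at room temperature; 460/530 nm emission ratio scored gain-of-signal versus DMSO.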

Experiment [5] is described as follows: CCTE_Harrill_HTTr_Viability_MCF7: CCTE's 6-hour Cell Viability Assessment for the High-Throughput Transcriptomics (HTTr) Platform, in MCF-7 cells cultured in DMEM + 10% fetal bovine serum, Harrill Lab (AID 2284010; active = hit-call score of the fitted dose curve at least 0.9, where 1 is the maximum; inactive = score below 0.9). Summed up: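 Read-out is propidium iodide gain of signal by high-content imaging, reflecting membrane integrity loss. Measurements are taken 6 h after dosing, eight concentrations per chemical, with DMSO serving as baseline for bidirectional curve fitting.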

Experiment [6] can be described thus: CCTE_Harrill_HTTr_CellCount_MCF7: CCTE's Cell Proliferation Assessment for the High-Throughput Transcriptomics (HTTr) Platform, Harrill Lab (AID 2284012).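 Note: cells exposed to compound for six hours; intended direction is loss of nuclei count meaning fewer cells.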 The method, boiled down: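 Cell count served as viability reporter: loss of Hoechst-stained nuclei, counted by high content imaging, marks decreased growth or survival. Exposure was 6 h in MCF-7 cells across eight concentrations, with DMSO as baseline.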

The nature of experiment [7]: CCTE_Harrill_HTTr_Apoptosis_MCF7: CCTE's 6-hour Apoptosis Assessment for the High-Throughput Transcriptomics (HTTr) Platform, in MCF-7 cells cultured in DMEM + 10% fetal bovine serum, Harrill Lab (AID 2284011; active = hit-call score of the fitted dose curve at least 0.9, where 1 is the maximum; inactive = score below 0.9). Summed up: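 Cells are dosed with test chemicals at eight concentrations and imaged 6 hours later for caspase-3/7 activity using a green fluorogenic detection reagent. Activity is fitted in both directions against DMSO controls.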

Experiment [8] can be described thus: TOX21_p53_BLA_p3_viability: Viability Assessment in the Tox21 HCT-116 p53 Agonism Beta-lactamase Assay, Phase 3 (AID 2283593).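 Note: cells exposed to compound for 16 h before reading.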 The method, boiled down: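 HCT-116 cells (4000/well) rested 5 h at 37C, then got DMSO compounds by pin tool (217-fold dilution) for 16 h at 37C, 5% CO2. After the bla read, CellTiter-Glo was added and luminescence read at 30 min, room temperature.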

Experiment [9] has as its target Cellular tumor antigen p53 (Homo sapiens) (UniProt P04637). Briefly: TOX21_p53_BLA_p3_ratio: Tox21 HCT-116 p53 Agonism Beta-lactamase Assay, Ratio, Phase 3 (AID 2283596). Summed up: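 Cells were seeded at 4000/well, rested 5 h at 37C, then dosed with DMSO compound solutions (217-fold dilution) for 16 h. CCF4-AM substrate was loaded for 2 h at room temperature, and the 460/530 nm emission ratio was fitted for gain of signal versus DMSO.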

A short description of experiment [10]: TOX21_p53_BLA_p4_viability: Viability Assessment in the Tox21 HCT-116 p53 Agonism Beta-lactamase Assay, Phase 4 (AID 2283597).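 Note: hits lower the luminescence signal meaning cytotoxicity.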 Summed up: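 Viability is taken as cellular ATP: after 16 h compound exposure of HCT116 cells and a 2 h room-temperature CCF4-AM substrate step, CellTiter-Glo reagent is added and luminescence is measured 30 min later.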

The structures appear in SMILES notation. Records with an inconclusive call do not appear. Activity calls are given as the source filed them. Rule for the calls, unless noted: active = hit-call score of the fitted dose curve at least 0.9, where 1 is the maximum; inconclusive = response in the unintended direction; inactive = score below 0.9.

Experimental findings from PubChem BioAssay (EPA / NIEHS) are described below.

Sequence of Cellular tumor antigen p53 (Homo sapiens) (P04637 whole entry, looked up): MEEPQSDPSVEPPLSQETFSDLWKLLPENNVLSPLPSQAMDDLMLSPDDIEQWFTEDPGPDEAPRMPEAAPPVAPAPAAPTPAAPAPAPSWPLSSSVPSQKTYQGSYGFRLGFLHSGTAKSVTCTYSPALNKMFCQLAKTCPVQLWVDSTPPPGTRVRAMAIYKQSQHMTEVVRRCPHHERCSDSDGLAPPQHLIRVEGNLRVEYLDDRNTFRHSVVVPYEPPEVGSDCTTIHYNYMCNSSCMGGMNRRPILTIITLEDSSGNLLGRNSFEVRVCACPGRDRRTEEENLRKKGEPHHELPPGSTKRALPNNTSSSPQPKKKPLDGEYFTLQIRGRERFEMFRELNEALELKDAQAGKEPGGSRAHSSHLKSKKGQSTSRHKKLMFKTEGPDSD

With `C=C(C)C(=O)NCCC[N+](C)(C)C`, the result in experiment [1], in experiment [2], in [3] and in experiment [4] was inactive.
On to `Cc1nc2ccc(Cl)cc2[nH]1`, for which the result in experiment [1], in experiment [2] and in experiment [4] was inactive.
With `CN(C)Cc1ccccc1`, the outcome in [1], in [2], in [3] and in experiment [4] was inactive.
In the case of `C#CCN[C@@H]1CCc2ccccc21`, the result in experiment [1], in [2] and in experiment [4] was inactive.
For `Cc1ccc2ccccc2c1[N+](=O)[O-]`, the outcome in experiment [1], in experiment [2] and in experiment [4] was inactive.
Turning to `CCCCCCCCCCCCCCCC/C=C/C1CC(=O)OC1=O` (stereo not given), the result in [1], in [2] and in experiment [4] was inactive.
As for `CC1(C)S[C@@H]2[C@H](NC(=O)C(C(=O)Oc3ccc4c(c3)CCC4)c3ccccc3)C(=O)N2[C@H]1C(=O)O` (stereo not given in full), the outcome in experiment [1], in [2] and in experiment [4] was inactive.
In the case of `CCCCCCCCCCCCCCC1CO1` (stereo not given), the outcome in experiment [1], in experiment [2] and in [4] was inactive.
Regarding `CCCCCCCCCCCCCCBr`, the outcome in experiment [1], in experiment [3] and in experiment [4] was inactive.
Take `CC(C)NC[C@@H](O)COc1cccc2ccccc12`: the result in experiment [1], in experiment [3] and in experiment [4] was inactive.
In the case of `S=C=Nc1ccc(N=C=S)cc1`, the outcome in experiment [1], in experiment [2] and in experiment [4] was inactive.
`O=[N+]([O-])c1c(Cl)cc(Cl)cc1Cl`: the outcome in experiment [1] and in experiment [3] was inactive.
For the molecule `CC(C)(C)NCC(O)COc1cccc2c1C[C@H](O)[C@H](O)C2` (stereo not given in full), the result in experiment [1], in experiment [2], in experiment [3] and in experiment [4] was inactive.
`O=C1NCCN1CCO`: the outcome in [1], in experiment [2], in experiment [3] and in [4] was inactive.
For the molecule `CC(C)(CCC(=O)O)C(=O)O`, the outcome in [1], in [3] and in experiment [4] was inactive.
Turning to `O=C1c2ccccc2C(=O)C1c1ccccc1`, the result in experiment [1], in experiment [2] and in experiment [4] was inactive.
Take `CC(C)C(=O)c1c(C(C)C)nn2ccccc12`: the result in experiment [1], in experiment [2] and in experiment [4] was inactive.
In the case of `CCCCCCCC/C=C\CCCCCCCC(=O)OC`, the result in [1], in experiment [2], in experiment [3], in experiment [4], in experiment [5] and in [6] was inactive.
In the case of `CNCC(=O)N[C@@H](CCCN=C(N)N)C(=O)N[C@H](C(=O)N[C@@H](Cc1ccc(O)cc1)C(=O)N[C@H](C(=O)N[C@@H](Cc1cnc[nH]1)C(=O)N1CCC[C@H]1C(=O)N[C@@H](C)C(=O)O)C(C)C)C(C)C`, the result in experiment [1], in [2] and in experiment [4] was inactive.
With `CC1COc2c(N3CCN(C)CC3)c(F)cc3c(=O)c(C(=O)O)cn1c23` (stereo not given), the result in [1], in experiment [2] and in [4] was inactive.
Regarding `OC(CCCN1CCCCC1)(c1ccccc1)c1ccccc1`, the result in [1] and in experiment [3] was inactive.
As to `CN1CCN(c2c(F)cc3c(=O)c(C(=O)O)cn4c3c2SCC4)CC1`, the result in [1], in [2] and in [4] was inactive.
In the case of `Cc1ncc(COP(=O)(O)O)c(CN)c1O`, the result in experiment [1], in experiment [2], in experiment [3] and in experiment [4] was inactive.
`C=C(C)C(=O)OC1CC(C)CC(C)(C)C1` (stereo not given): the result in [1], in experiment [2] and in experiment [4] was inactive.
In the case of `CCCCOC(=O)C(=O)Nc1cccc(-c2nn[nH]n2)c1`, the result in experiment [1] and in experiment [3] was inactive.
For the molecule `[K+]`, the outcome in [1], in experiment [2], in [4], in experiment [5], in experiment [7] and in [6] was inactive.
Turning to `COC(=O)NCCC[Si](OC)(OC)OC`, the result in [1] and in experiment [3] was inactive.
Take `CN1C(=O)c2ccc([N+](=O)[O-])cc2C1=O`: the result in [1], in experiment [2], in experiment [3] and in [4] was inactive.
For the molecule `O=C(NCCc1c[nH]c2ccccc12)c1cccnc1`, the outcome in experiment [1], in experiment [3] and in [4] was inactive.
As for `CC(=O)Nc1ncc([N+](=O)[O-])s1`, the result in experiment [1], in experiment [2], in [3] and in experiment [4] was inactive.
Take `c1ccc(SCCSc2ccccc2)cc1`: the outcome in [1], in experiment [2], in experiment [3] and in [4] was inactive.
As to `CN(C)C=Nc1c(I)cc(I)c(CCC(=O)O)c1I`, the outcome in experiment [1] and in experiment [3] was inactive.
In the case of `CCCC(=O)C(=O)O`, the outcome in experiment [1], in [2], in [3] and in experiment [4] was inactive.
Regarding `CC(C)S`, the outcome in [1], in experiment [3] and in experiment [4] was inactive.
With `CCc1ccc(Br)cc1`, the molecule was classed as inactive in [8].
In the case of `C=C(C)C(=O)OCCCCCCCC(C)C`, the molecule was classed as inactive in [8], in experiment [9], in [10], in [2] and in [3].
Take `Cc1ccc(Cl)cc1Cl`: the molecule was classed as inactive in experiment [8] and in experiment [9].
For `N=C(N)c1ccccc1`, the outcome in [1] and in experiment [4] was inactive.
On to `O=[N+]([O-])c1cc([N+](=O)[O-])c2ccc(S(=O)(=O)O)cc2c1O`, for which the outcome in experiment [8] was inactive.
Consider `FC(F)(F)C(Cl)(Cl)Cl`, for which the result in experiment [1] and in experiment [4] was inactive.
On to `CCCCCCCCCCCCCCCC(=O)O[C@@H]1CC(C)=C(/C=C/C(C)=C/C=C/C(C)=C/C=C/C=C(C)/C=C/C=C(C)/C=C/C2=C(C)C[C@@H](OC(=O)CCCCCCCCCCCCCCC)CC2(C)C)C(C)(C)C1`, for which the AC50 in [8] is 36.2 µM (active). The result in experiment [9] and in experiment [10] was inactive.
For the molecule `CN=C(NC#N)Nc1ccc(C2=NNC(=O)CC2C)cc1` (stereo not given), the result in [8] and in experiment [9] was inactive.
With `CCCC(C)CO` (stereo not given), the result in experiment [1] and in [4] was inactive.
As for `C=C(C)C(=O)OCCOCC`, the molecule was called inactive in [8].
As to `O=C(O)CC/C=C\CC[C@@H]1[C@@H](N2CCCCC2)[C@@H](O)C[C@@H]1OCc1ccc(-c2ccccc2)cc1`, the outcome in experiment [8] and in experiment [9] was inactive.

Broadly, the AC50 is the concentration at which the activity in the assay is half-maximal.
